# The supplement of paper PMC6089552
# Hit rate of the full screen: of about 3,200 compounds, about 300 (9.4%) showed activity. What follows is part of a selection rich in actives, with near analogues and random picks from the rest. A number with no mark means an inactive call.
# System: A673/TR/shEF
# Assay: cell viability (LOESS-normalised, relative to median of negative controls) (log2 ratio); higher = more viable cells (less compound effect), active = hit call of the paper (over 3 MAD below the median)
# Settings: treatment time: 72 h
# Method in brief: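 A673/TR/shEF Ewing sarcoma cells were plated at 1,500 per well in 384-well plates and cultured with or without doxycycline, added 24 h before compounds, to induce EWS-FLI1 shRNA knockdown. Library compounds at two or more concentrations, alongside DMSO controls, were applied for three days. Cell viability was measured by CellTiter-Glo luminescence on an Envision reader. Readings were LOESS-corrected per plate, divided by the median of negative controls and log2-transformed, and hits were wells lying at least three median absolute deviations from the median of all screened wells.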
# [1] = 0.25 µM, library screen: screen2, EWS-FLI1 expression: high (no doxycycline)
# [2] = 0.25 µM, library screen: screen2, EWS-FLI1 expression: low (doxycycline-induced shRNA knockdown)
# [3] = 2.5 µM, library screen: screen2, EWS-FLI1 expression: high (no doxycycline)
# [4] = 2.5 µM, library screen: screen2, EWS-FLI1 expression: low (doxycycline-induced shRNA knockdown)
# [5] = 0.25 µM, library screen: screen1, EWS-FLI1 expression: high (no doxycycline)
# [6] = 0.25 µM, library screen: screen1, EWS-FLI1 expression: low (doxycycline-induced shRNA knockdown)
# [7] = 2.5 µM, library screen: screen1, EWS-FLI1 expression: high (no doxycycline)
# [8] = 2.5 µM, library screen: screen1, EWS-FLI1 expression: low (doxycycline-induced shRNA knockdown)
compound,measurement,setting,value
NC(CCP(=O)(O)O)C(=O)O (stereo not given),cell viability (log2),[1],0.115
same,cell viability (log2),[2],0.0812
same,cell viability (log2),[3],0.106
same,cell viability (log2),[4],0.13
CC(C)(C#N)O[C@@H]1O[C@H](CO)[C@@H](O)[C@H](O)[C@H]1O,cell viability (log2),[5],0.0597
same,cell viability (log2),[6],0.0616
same,cell viability (log2),[7],0.164
same,cell viability (log2),[8],-0.0392
CC(C)NC(C)Cc1ccc(I)cc1 (stereo not given),cell viability (log2),[1],0.0787
same,cell viability (log2),[2],0.0338
same,cell viability (log2),[3],0.129
same,cell viability (log2),[4],0.0526
CCN1C[C@]2(COC)[C@H](O)C[C@H](OC)[C@]34C1[C@H]([C@H](OC)[C@H]23)[C@]1(OC(C)=O)[C@H]2[C@@H](OC(=O)c3ccccc3)[C@](O)(C[C@H]24)[C@@H](OC)[C@@H]1O,cell viability (log2),[5],0.162
same,cell viability (log2),[6],0.0997
same,cell viability (log2),[7],0.181
same,cell viability (log2),[8],0.202
CCC(=O)C(CC(C)N1CCOCC1)(c1ccccc1)c1ccccc1 (stereo not given),cell viability (log2),[5],0.0298
same,cell viability (log2),[6],0.011
same,cell viability (log2),[7],0.0537
same,cell viability (log2),[8],-0.074
CC[C@@H](C(=O)[C@@H](C)[C@@H](O)[C@H](C)[C@@H]1O[C@@H]([C@@H](CC)C(=O)O)CC[C@@H]1C)[C@H]1OC2(C=C[C@@H](O)[C@]3(CC[C@@](C)([C@H]4CC[C@](O)(CC)[C@H](C)O4)O3)O2)[C@H](C)C[C@@H]1C (stereo not given in full),cell viability (log2),[5],-0.101 (active)
same,cell viability (log2),[6],0.0935
same,cell viability (log2),[7],-0.582 (active)
same,cell viability (log2),[8],-0.123
O=C(O)CF,cell viability (log2),[5],-0.0204
same,cell viability (log2),[6],-0.0324
same,cell viability (log2),[7],0.103
same,cell viability (log2),[8],0.0882
COc1cc(CC(C)N)c(OC)cc1I (stereo not given),cell viability (log2),[1],0.14
same,cell viability (log2),[2],0.0726
same,cell viability (log2),[3],0.151
same,cell viability (log2),[4],0.083
O=C[C@H](Cl)[C@@H](O)[C@H](O)[C@H](O)CO,cell viability (log2),[1],0.14
same,cell viability (log2),[2],0.0253
same,cell viability (log2),[3],0.0931
same,cell viability (log2),[4],0.107
NCC#Cc1ccccc1,cell viability (log2),[1],0.139
same,cell viability (log2),[2],-0.0046
same,cell viability (log2),[3],0.0226
same,cell viability (log2),[4],0.0206
c1ccc2c(c1)[I+]c1ccccc1-2,cell viability (log2),[1],-1.37 (active)
same,cell viability (log2),[2],-0.118 (active)
same,cell viability (log2),[3],-1.4 (active)
same,cell viability (log2),[4],-0.388 (active)
O=C1c2ccccc2C(=O)c2ccccc21,cell viability (log2),[5],0.0481
same,cell viability (log2),[6],0.0868
same,cell viability (log2),[7],0.203
same,cell viability (log2),[8],0.0785
COc1cc2c3cc1Oc1cc(ccc1O)C[C@H]1c4c(cc(OC)c(O)c4Oc4ccc(cc4)C[C@@H]3N(C)CC2)CCN1C,cell viability (log2),[5],0.0853
same,cell viability (log2),[6],0.0939
same,cell viability (log2),[7],0.083
same,cell viability (log2),[8],0.276
CC1=C2[C@H]3OC(=O)[C@@H](C)[C@@H]3CC[C@@]2(C)C=CC1=O,cell viability (log2),[5],0.0669
same,cell viability (log2),[6],-0.0349
same,cell viability (log2),[7],0.0906
same,cell viability (log2),[8],0.0161
CCN(CC)C(=O)N[C@H]1C=C2c3cccc4[nH]cc(c34)C[C@H]2N(C)C1,cell viability (log2),[1],0.144
same,cell viability (log2),[2],0.146
same,cell viability (log2),[3],0.172
same,cell viability (log2),[4],0.138
C=C(C)[C@@H]1C2OC(=O)C1[C@]1(O)CC3O[C@]34C(=O)O[C@H]2[C@]14C.CC(C)(O)[C@@H]1C2OC(=O)C1[C@]1(O)C[C@H]3O[C@]34C(=O)O[C@H]2[C@]14C (stereo not given in full),cell viability (log2),[1],0.0987
same,cell viability (log2),[2],0.0228
same,cell viability (log2),[3],0.079
same,cell viability (log2),[4],0.0567
O=C(O)[C@@H]1CCN1,cell viability (log2),[1],0.101
same,cell viability (log2),[2],0.092
same,cell viability (log2),[3],0.0671
same,cell viability (log2),[4],0.0609
O=C(O)C1C2CCC(O2)C1C(=O)O (stereo not given),cell viability (log2),"0.025 µM, library screen: screen1, EWS-FLI1 expression: high (no doxycycline)",0.136
same,cell viability (log2),"0.025 µM, library screen: screen1, EWS-FLI1 expression: low (doxycycline-induced shRNA knockdown)",0.0328
same,cell viability (log2),[5],0.0769
same,cell viability (log2),[6],0.0235
same,cell viability (log2),[1],0.267
same,cell viability (log2),[2],0.0812
same,cell viability (log2),[7],-0.431 (active)
same,cell viability (log2),[8],-2.19 (active)
same,cell viability (log2),[3],0.105
same,cell viability (log2),[4],-0.0306
same,cell viability (log2),"25 µM, library screen: screen1, EWS-FLI1 expression: high (no doxycycline)",-0.369 (active)
same,cell viability (log2),"25 µM, library screen: screen1, EWS-FLI1 expression: low (doxycycline-induced shRNA knockdown)",-2.13 (active)
COc1ccc(CN2CCN(Cc3cccc(F)c3)CC2)cc1,cell viability (log2),[5],0.0679
same,cell viability (log2),[6],0.104
same,cell viability (log2),[7],0.124
same,cell viability (log2),[8],0.0696
Nc1ncnc2c1ncn2[C@@H]1O[C@@H]2COP(O)(=S)O[C@H]2[C@H]1O (stereo not given in full),cell viability (log2),[1],0.205
same,cell viability (log2),[2],0.149
same,cell viability (log2),[3],0.079
same,cell viability (log2),[4],0.148
CSc1nc(NC(C)C)nc(NC(C)C)n1,cell viability (log2),[5],0.0904
same,cell viability (log2),[6],-0.0688
same,cell viability (log2),[7],0.0234
same,cell viability (log2),[8],0.0938
CNC(=O)O/N=C(\C)SC,cell viability (log2),[5],0.0466
same,cell viability (log2),[6],0.0661
same,cell viability (log2),[7],0.0904
same,cell viability (log2),[8],0.143
O=C1C=C2C(=CCOC2O)O1 (stereo not given),cell viability (log2),[5],-0.259 (active)
same,cell viability (log2),[6],0.05
same,cell viability (log2),[7],-2.95 (active)
same,cell viability (log2),[8],-0.992 (active)
